Sampled rows, rich in hits. Any-hit rate of the full collection: about 8.8%.
HT1080-NT tox – kills 2HG-producing HT-1080-NT fibrosarcoma cells. HT-1080-NT fibrosarcoma viability, CellTiter-Glo ATP luminescence, 48 h. hit rate 1.6% among 360,000. Potency, µM (doses to about 46.1 µM), usual class: cytotoxic;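 also: NT is the 2HG producing partner of a matched IDH1 knockdown line; nearly all actives have a fitted effect of over 55% in size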
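Fibrosarcoma NT cells, 750 per well in 5% FBS RPMI, were exposed to compound for 48 hours. Viability: CellTiter-Glo luminescence.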
HT1080 IDH1KD tx – kills HT-1080 cells with IDH1 knockdown; AID 686971; Potency, µM (top dose mostly 46.1 µM), most hits filed as cytotoxic; HT-1080 IDH1 knockdown viability, ATP luminescence, 48 h; hit rate 2% among 360,000
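IDH1KD HT-1080 cells, 750/well, RPMI + 5% FBS; compound pinned after 2 h settling; 48 h, 37 °C; CellTiter-Glo luminescence; % activity normalised to DMSO and no-cell wells; curves fitted, classed by r2 and efficacy.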
KB-3-1 cytotox – KB-3-1 parental cell cytotoxicity. hit rate 1.4% among 400,000. Potency, µM (series often up to 46.1 µM), actives largely listed as cytotoxic. KB-3-1 viability, CellTiter-Glo ATP luminescence, 72 h. AID 1347075; also: nearly all actives have a fitted effect of over 60% in size
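72 h, 37 °C compound treatment of KB-3-1 parental cells; CellTiter-Glo added, 10 min, luminescence read. Data corrected against DMSO-only plates and normalized before curve fitting.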
KB-V1 MDR tox – kills drug-selected multidrug resistant KB-V1 cells. KB-V1 MDR cells viability, CellTiter-Glo, 72 h. Potency, µM (series often up to 46.1 µM), actives largely listed as cytotoxic. hit rate 3.4% among 400,000. AID 1347076; also: nearly all actives have a fitted effect of over 60% in size
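Cells of the MDR subline KB-V1 are plated, dosed with compound at multiple concentrations, and incubated 72 h at 37 degrees C; CellTiter-Glo is then added and luminescence read after 10 min.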
IL-1B inflam inh – inflammasome signaling inhibition, IL-1 beta readout. THP-1 LPS/ATP IL-1B secretion, AlphaLISA, 16 h; hits give low values. activity change, % at 57.5 µM. hit rate 4.7% among 360,000; in the data active = activity change below about -50%; inconclusive = mostly about -30% to -49%
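THP-1 cells pretreated 1 hr with compounds (up to 57.5 uM final), then stimulated with LPS (250 ng/mL final) plus ATP (1.25 mM final); secreted IL-1B measured by AlphaLISA after 16 hr, decreased signal indicating inhibition.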
A number is an active result; . = inactive; ? = inconclusive; / = no result given; [ ] = remark or other dose. Unless noted, calls follow the shape of the dose curve; as a rule, active = well fitted curve in the direction sought with a large enough effect; inconclusive = small, poorly fitted or top-dose-only effect, or another doubt; inactive = no such curve, though single readings can be large; an effect the other way counts as inactive or inconclusive.

SMILES | HT1080-NT tox | HT1080 IDH1KD tx | KB-3-1 cytotox | KB-V1 MDR tox | IL-1B inflam inh
Cc1cc(C(=O)CSc2ncccn2)c(C)n1Cc1ccco1 | . | . | . | . | .
O=C(COC(=O)CC1CC2CCC1C2)Nc1cc([N+](=O)[O-])ccc1F (stereo not drawn) | . | . | . | . | -53.8
COc1ccc(C(=O)N2CCCC(O)C2)cc1OC1CCN(C(C)C)CC1 (stereo not drawn) | . | . | . | . | .
NNC(=O)c1[nH]c2ccc(Cl)cc2c1-c1ccccc1 | ? | ? | ? | ? | .
COC(=O)CSc1nc(N)c(C#N)c(-c2ccc(O)cc2)c1C#N | . | . | ? | . | -70.0
Cc1ccc(NC(=O)C2CCCN(S(=O)(=O)c3cn(C(C)C)cn3)C2)c(C)c1 (stereo not drawn) | / | / | . | . | /
O=[N+]([O-])c1ccc2c(c1)-c1ccccc1C2=NO | . | . | . | ? | -75
CC(O)CN(C)CC/C=C1/c2ccccc2CSc2ccccc21 (stereo not drawn) | . | . | . | . | .
Cc1ccc(-n2cccn2)c(CN2CCCC(C(=O)c3ccc4c(c3)OCO4)C2)c1 (stereo not drawn) | . | ? | ? | . | -60
COc1cccc(NC(=O)CN(C)C(=O)c2cc(-c3ccccc3)nc3ccc(C)cc23)c1 | ? | . | . | . | .
COc1ccc(C)cc1NC(=O)CNC(c1ccccc1)c1ccc(C)cc1 (stereo not drawn) | ? | 5.2µM | 4.6µM | . | .
CN(C)c1ccc(C(=O)C=Cc2ccc([N+](=O)[O-])cc2)cc1 | . | . | . | . | ?
CN1CCN(C(c2ccc(F)cc2)c2ccc3cccnc3c2O)CC1 (stereo not drawn) | . | . | . | . | .
COc1cc(NC(=O)c2ccc3c(c2)OCO3)c2ncccc2c1 | . | . | . | . | .
CSc1ncccc1C(=O)OCC(=O)c1cccc(Br)c1 | . | . | . | . | .
Cc1cc(N)ncc1[N+](=O)[O-] | . | . | . | . | .
CCOC(=O)COc1cc(-n2c(=S)[nH]c3cc(OC)c(OC)cc3c2=O)c(Cl)cc1Cl | . | . | . | . | .
O=C(c1ccc(Cl)cc1)c1ccc(OCC(=O)N2CCOCC2)cc1 | . | . | . | 18µM | .
CSc1ncccc1C(=O)N(C)CC(=O)Nc1cccc(F)c1 | . | . | . | . | .
COc1ccc(CC(=O)Oc2ccc(Cl)cc2Br)cc1S(=O)(=O)N1CCOCC1 | . | . | . | . | .
O=C(Nc1nccs1)c1cccc(N2C(=O)c3cccc4c([N+](=O)[O-])ccc(c34)C2=O)c1 | 20.6µM | 16.4µM | ? | ? | -106.3
O=C(O)CCCC[C@@H]1SC[C@@H]2NC(=O)N[C@@H]21 | . | . | . | . | -106.1
Cc1cc(C)n(CCNC(=O)CC2C(=O)NCCN2Cc2ccccc2C(F)(F)F)n1 (stereo not drawn) | . | . | . | . | .
COc1cc2c(cc1NC(=O)COC(=O)[C@@H](NS(=O)(=O)c1cccc(Cl)c1)C(C)C)oc1ccccc12 | . | . | . | 23µM | .
COC(=O)c1ccccc1NC(=O)C1CC(=O)N(c2ccc(C)c(C)c2)C1 (stereo not drawn) | . | . | . | 20.6µM | .
SMILES | HT1080-NT tox | HT1080 IDH1KD tx | KB-3-1 cytotox | KB-V1 MDR tox | IL-1B inflam inh
CSc1nc(C)cc(Nc2cccc(C(=O)O)c2)n1 | / | / | . | . | /
COc1ccccc1NS(=O)(=O)c1ccc2c(c1)OCCO2 | . | . | . | . | .
O=C(Nc1ccc(N=Nc2ccccc2)c(NC(=O)C2CCCO2)c1)C1CCCO1 (stereo not drawn) | ? | ? | . | ? | -83.2
OC(c1ccccc1)(c1nc(-c2ccccc2)cs1)C(F)(F)F (stereo not drawn) | 20.6µM | ? | . | . | .
CCN=C(NC#N)SCc1c(F)cccc1Cl | . | . | . | . | .
Cc1ccc2nc3c(cc2c1)c(NC(=O)C(C)(C)C)nn3CC(C)C | . | . | . | . | .
O=S(=O)(c1cc(F)ccc1F)N1CCN(c2ncnc3ccccc23)CC1 | ? | ? | 5.17µM | 9.2µM | .
O=C(C[N+]12CCCc3cccc(c31)CCC2)c1ccccc1 | / | / | ? | . | /
COc1ccc(OC)c(/C=C/c2c([N+](=O)[O-])c(=O)n(C)c(=O)n2C)c1 | . | . | 21µM | . | .
COc1cc(/C=C(/NC(=O)c2ccccc2)C(=O)Nc2ccccc2)c([N+](=O)[O-])cc1OC | . | . | . | 16µM | .
CCc1cc(/C(Cc2ccccn2)=N\Nc2ccccc2)c(O)cc1O | . | ? | . | ? | -76
COc1ccccc1CNc1nc(NCCOc2ccccc2Cl)c2sccc2n1 | 23µM | ? | ? | ? | -86
Clc1ccc(Nc2ccc(-n3ccnc3)nn2)cc1Cl | ? | ? | . | ? | ?
CC1=C(C(=O)OCCBr)C(c2cccc3ccccc23)NC(=O)N1 (stereo not drawn) | . | . | . | . | .
CC(C)(C)c1ccc(C(=O)N2CCC(C(=O)c3ccccc3)CC2)cc1 | . | . | . | . | -75
CCOC(=O)N1CCN(C(=O)c2ccc(S(=O)(=O)Nc3ccc(C)cc3)cc2)CC1 | . | . | 7.3µM | 10µM | .
C[C@@H]1C[C@H]2[C@@H]3CCC4=CC(=O)C=C[C@]4(C)[C@@]3(Cl)[C@@H](O)C[C@]2(C)[C@@]1(OC(=O)c1ccco1)C(=O)CCl | 16.4µM | ? | ? | ? | -89.0
CN(CCc1ccccc1)C(=O)c1cccc(NC(=O)Cc2cccc([N+](=O)[O-])c2)c1 | . | . | . | . | ?
Cc1ccc(S(=O)(=O)c2c(N)n(Cc3ccco3)c3nc4ccccc4nc23)cc1 | ? | ? | ? | . | .
Cc1cc(C)cc(N(CC(=O)Nc2c(C)cc(C)cc2C)S(=O)(=O)c2c(C)nn(C)c2C)c1 | / | / | . | . | /
Nc1ccc2c(c1)C(=NO)c1cc([N+](=O)[O-])ccc1-2 | . | ? | . | . | -73
CC1CCN(c2ccccc2NC(=S)NC(=O)c2ccco2)CC1 | . | . | . | 18µM | .
CCOC(=O)C1=C(COC(=O)c2cc(S(=O)(=O)N3CCOCC3)ccc2F)NC(=O)NC1C (stereo not drawn) | . | . | . | . | -95
COc1ccc(-n2ccnc(NCc3ccccc3OC)c2=O)cc1 | / | / | . | . | /
CCCCN(C(=O)CSc1nn(-c2ccc(F)cc2)c(=S)s1)c1c(N)n(CCCC)c(=O)[nH]c1=O | . | . | . | ? | -71.6
CC1=NN(C(=O)c2ccncc2)C(=O)C1N=Nc1ccc2ccccc2c1 (stereo not drawn) | . | . | ? | 6.5µM | .
COc1ccc(CN2c3c(Br)cccc3C(=O)CS2(=O)=O)cc1 | 23µM | ? | . | . | .
COc1ccc(OC)c(S(=O)(=O)NCCc2sc(-c3cccnc3)nc2C)c1 | / | / | . | ? | /
CNc1nc(NCc2cccc(OC)c2)c2sccc2n1 | . | ? | . | . | .

Compound activity (PubChem)
